From PubChem BioAssay AID743314 (Broad Institute, 2014)
Entries with a potency or affinity are not part of this list. Results filed as inconclusive are left out. Active and inactive are the calls of the source.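 How the source made its calls: active means fitted half-maximal concentration no higher than twice the top tested dose, in every repeat run; inconclusive means repeat runs disagree, poor fit, or flat partial inhibition; inactive means the rest.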

Molecular target: Endoplasmic reticulum aminopeptidase 1 (Homo sapiens) (UniProt Q9NZ08)
Assay: inhibition of human ERAP1 enzyme activity – biochemical, cherry-pick, set 2, plate reader, dose response (AID 743314)
Conditions: Recombinant ERAP1, Leu-AMC fluorescence, 60 min; series mostly up to 11 µM

Chain of Endoplasmic reticulum aminopeptidase 1 (Homo sapiens) (Q9NZ08 whole entry, looked up): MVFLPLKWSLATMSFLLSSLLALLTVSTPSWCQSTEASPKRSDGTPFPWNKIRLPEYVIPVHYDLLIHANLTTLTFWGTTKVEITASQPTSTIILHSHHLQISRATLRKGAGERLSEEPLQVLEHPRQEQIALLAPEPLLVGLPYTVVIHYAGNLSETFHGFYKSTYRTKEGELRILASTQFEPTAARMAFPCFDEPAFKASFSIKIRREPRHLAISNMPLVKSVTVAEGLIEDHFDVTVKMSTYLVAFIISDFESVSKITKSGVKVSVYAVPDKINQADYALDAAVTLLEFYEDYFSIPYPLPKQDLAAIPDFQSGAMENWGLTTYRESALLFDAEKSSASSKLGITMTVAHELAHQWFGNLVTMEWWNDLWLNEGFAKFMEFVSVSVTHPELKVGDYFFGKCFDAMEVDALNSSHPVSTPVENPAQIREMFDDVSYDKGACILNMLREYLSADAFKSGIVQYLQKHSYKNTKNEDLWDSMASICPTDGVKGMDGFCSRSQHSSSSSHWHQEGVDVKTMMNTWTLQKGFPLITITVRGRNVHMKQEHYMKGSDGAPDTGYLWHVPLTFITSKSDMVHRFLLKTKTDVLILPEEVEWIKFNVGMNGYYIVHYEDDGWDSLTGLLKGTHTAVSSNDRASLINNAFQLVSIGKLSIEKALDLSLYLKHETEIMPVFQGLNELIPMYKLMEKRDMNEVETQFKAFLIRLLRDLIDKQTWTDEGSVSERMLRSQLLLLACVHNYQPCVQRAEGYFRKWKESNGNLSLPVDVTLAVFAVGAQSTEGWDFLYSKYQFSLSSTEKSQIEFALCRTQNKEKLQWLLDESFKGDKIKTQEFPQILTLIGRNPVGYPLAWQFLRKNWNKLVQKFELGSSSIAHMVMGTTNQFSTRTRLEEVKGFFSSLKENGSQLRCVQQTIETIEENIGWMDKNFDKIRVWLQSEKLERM

outcome, inactive:
CCN(CC)C(=O)c1ncn(C)c1C(=O)N(CC)CC
O=C(C[C@H]1CC[C@@H]2[C@H](COC[C@@H](O)CN2C(=O)Nc2cccc(Cl)c2)O1)N1CCCCC1
COc1ccc(NC(=O)Nc2ccc3c(c2)C(=O)N([C@@H](C)CO)C[C@@H](C)[C@H](CN(C)Cc2ccc(C(=O)O)cc2)OCCCC[C@H](C)O3)cc1
CC(OC(=O)c1cc(=O)[nH]c2ccccc12)C(=O)Nc1ccccc1F (stereo not drawn)
Cc1c(O)ccc2c(CN3CCN(Cc4ccccc4)CC3)cc(=O)oc12
COc1cccc(CN(C)Cc2cc(=O)oc3cc(O)c(Cl)cc23)c1
COc1ccc2c3c([nH]c2c1)[C@@H](CO)N(Cc1ccccc1)CC31CN(C)C1
CN(C)C(=O)c1cccc(-c2ccc3c(c2)[C@@H]2[C@@H](CCN2Cc2nccs2)[C@@H](CO)N3)c1
Cc1noc(C)c1NC(=O)N(C)C[C@@H]1Oc2c(NC(=O)Nc3ccccc3)cccc2C(=O)N([C@H](C)CO)C[C@@H]1C
COc1ccc2c3c([nH]c2c1)[C@H](CO)NCC31CN(Cc2cc(F)ccc2F)C1
CCCNC(=O)N1C[C@@H](C)[C@@H](OC)CN(C)C(=O)c2cc(NS(=O)(=O)CC(F)(F)F)ccc2OC[C@@H]1C
O=C(c1ccc(F)cc1)N1CC2(C1)[C@@H](c1ccccc1)[C@@H](CO)N2Cc1ccccn1
CC(Nc1ccc(F)cc1)=[N+](C)CCNS(=O)(=O)c1ccc(Cl)cc1
